Experiment [1] can be described thus: Human pregnane X receptor (PXR) small molecule agonists, qHTS cell viability counter screen (AID 1346977). Also: nearly all actives have a fitted effect of over 50% in size. The method, boiled down:
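Same-well viability read: CellTiter-Fluor added after 23 hr compound exposure, fluorescence measured 1 hr later. Cells were PXR-Luc HepG2 seeded at 2,000/well in 5% charcoal-stripped FBS medium, rested 5 hr before dosing at 37 C.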
(In qHTS, concentration-response curves come from the screen itself.)

A short description of experiment [2]: Caspase-3/7 induction in HepG2 cells by small molecules, qHTS assay (AID 1346978). Also: nearly all actives have a fitted effect of over 15% in size. The method, boiled down: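 Caspase-3/7 induction was measured by Caspase-Glo 3/7 luminescence (30 min, room temperature) after a 17 hr compound exposure of wild-type HepG2 cells seeded at 2,000 per well and pre-incubated 5 hr.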
Experiment [3] in a line: Caspase-3/7 induction in CHO-K1 cells by small molecules, qHTS cell viability counter screen (AID 1346979). Also: nearly all actives have a fitted effect of over 35% in size. The essentials:
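Cytotoxicity counter screen: CellTiter-Fluor added to compound-treated wild-type CHO-K1 cells at 16 h (37C, 5% CO2), fluorescence measured 1 h later; same wells as caspase-3/7 measurement.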

The nature of experiment [4]: Caspase-3/7 induction in CHO-K1 cells by small molecules, qHTS assay (AID 1346980). Also: nearly all actives have a fitted effect of over 15% in size. The method, boiled down:
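Luminescent Caspase-Glo 3/7 read (30min, room temperature) quantified apoptosis induction. Cells were wild-type CHO-K1, treated with compound for 17hr at 37 C and 5% CO2.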

The nature of experiment [5]: Caspase-3/7 induction in HepG2 cells by small molecules, qHTS cell viability counter screen (AID 1346981). Also: series mostly up to about 92 µM; nearly all actives have a fitted effect of over 30% in size. The essentials:
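Counter screen for cytotoxicity: HepG2 exposed 16 hr to compounds, then CellTiter-Fluor viability signal (fluorescence, 1 hr reagent incubation).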

Experiment [6] addresses Cytochrome P450 2C19 (Homo sapiens) (UniProt P33261). The experiment in a line: Cytochrome P450 Family 2 Subfamily C Member 19 (CYP2C19) small molecule antagonists: luciferase reporter qHTS assay (AID 1671197). Also: nearly all actives have a fitted effect of over 65% in size. Also: potency is read from the fitted curve at half-maximal effect. The essentials:
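Relative luminescence units recorded 20 min after the detection reagent stopped a 1 h, 37C CYP2C19 reaction on proluciferin substrate, which was started by NADPH regeneration following 10 min room-temperature compound preincubation; ketoconazole positive control.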
In general terms: Reporter assays use an easily measured gene product as a stand-in for the process of interest.

For experiment [7], the target named is Voltage-gated inwardly rectifying potassium channel KCNH2 (Homo sapiens) (UniProt Q12809). Nature of the experiment: Human Ether-a-go-go-Related Gene (hERG) channel small molecule antagonists: fluorescence cell-based qHTS assay (AID 1671200). Also: nearly all actives have a fitted effect of over 50% in size. Also: potency is read from the fitted curve at half-maximal effect. The method, boiled down: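 Thallium flux as potassium surrogate: FluxOR II dye loaded 1 h at room temperature into hERG-expressing U2OS cells, then stimulus buffer added after 10 min. Kinetic 480 nm excitation/540 nm emission read, 2 min.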

Experiment [8] deals with Cytochrome P450 3A4 (Homo sapiens) (UniProt P08684). The experiment in a line: Cytochrome P450 Family 3 Subfamily A Member 4 (CYP3A4) small molecule antagonists: luciferase reporter qHTS assay (AID 1671201). Also: series mostly up to about 120 µM; nearly all actives have a fitted effect of over 50% in size. The essentials:
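Recombinant human CYP3A4 converts a proluciferin substrate to luciferin over 1 h at room temperature after NADPH regeneration solution is added (compound preincubated 10 min); detection reagent stops reaction, luminescence read 20 min later as relative units.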

Experiment [9] has as its target Nuclear receptor subfamily 1 group I member 2 (Homo sapiens) (UniProt O75469). The experiment in a line: Human pregnane X receptor (PXR) small molecule agonists, qHTS assay (AID 1346982). Also: nearly all actives have a fitted effect of over 35% in size. Also: potency is read from the fitted curve at half-maximal effect. The essentials: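 Luminescence (ONE-Glo, 30 min RT) after 24 hr compound exposure of PXR-Luc HepG2 cells; cells rested 5 hr post-plating in 5% charcoal-stripped FBS medium.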
Experiment [10] addresses Cytochrome P450 2D6 (Homo sapiens) (UniProt P10635). The experiment in a line: Cytochrome P450 Family 2 Subfamily D Member 6 (CYP2D6) small molecule antagonists: luciferase reporter qHTS assay (AID 1671196). Also: nearly all actives have a fitted effect of over 50% in size. Also: potency is read from the fitted curve at half-maximal effect. The essentials: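 Inhibition of CYP2D6 was gauged by loss of luminescence, since light produced tracks the luciferin generated from a proluciferin substrate. A 10 min room-temperature preincubation preceded 1 h NADPH-supported turnover.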

For experiment [11], the target named is Cytochrome P450 2C9 (Homo sapiens) (UniProt P11712). Nature of the experiment: Cytochrome P450 Family 2 Subfamily C Member 9 (CYP2C9) small molecule antagonists: luciferase reporter qHTS assay (AID 1671198). Also: nearly all actives have a fitted effect of over 50% in size. Also: potency is read from the fitted curve at half-maximal effect. The method, boiled down: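 Enzyme-substrate mix preincubated with compound 10 min at room temperature; reaction started with NADPH regeneration solution, 1 h 37C. Luminescent luciferin product read after 20 min detection reagent.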

Experiment [12] has as its target Cytochrome P450 1A2 (Homo sapiens) (UniProt P05177). Nature of the experiment: Cytochrome P450 Family 1 Subfamily A Member 2 (CYP1A2) small molecule antagonists: luciferase reporter qHTS assay (AID 1671199). Also: nearly all actives have a fitted effect of over 50% in size. Also: potency is read from the fitted curve at half-maximal effect. The method, boiled down:
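Signal from luciferin formed by CYP1A2 from a proluciferin substrate is read as luminescence, expressed in relative luminescence units. Compounds sit with enzyme 10 min, NADPH-driven reaction runs 1 h, all at room temperature.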

Values without a mark were called inactive. Results filed as inconclusive are left out. Active and inactive are the calls of the source. Calls follow the shape of the dose curve; as a rule, active = well fitted curve in the direction sought with a large enough effect in the repeat runs; inconclusive = weak or mixed curves; inactive = no such curve, though single readings can be large; an effect the other way counts as inactive or inconclusive.

Sequence of Cytochrome P450 2C19 (Homo sapiens) (P33261 whole entry, looked up): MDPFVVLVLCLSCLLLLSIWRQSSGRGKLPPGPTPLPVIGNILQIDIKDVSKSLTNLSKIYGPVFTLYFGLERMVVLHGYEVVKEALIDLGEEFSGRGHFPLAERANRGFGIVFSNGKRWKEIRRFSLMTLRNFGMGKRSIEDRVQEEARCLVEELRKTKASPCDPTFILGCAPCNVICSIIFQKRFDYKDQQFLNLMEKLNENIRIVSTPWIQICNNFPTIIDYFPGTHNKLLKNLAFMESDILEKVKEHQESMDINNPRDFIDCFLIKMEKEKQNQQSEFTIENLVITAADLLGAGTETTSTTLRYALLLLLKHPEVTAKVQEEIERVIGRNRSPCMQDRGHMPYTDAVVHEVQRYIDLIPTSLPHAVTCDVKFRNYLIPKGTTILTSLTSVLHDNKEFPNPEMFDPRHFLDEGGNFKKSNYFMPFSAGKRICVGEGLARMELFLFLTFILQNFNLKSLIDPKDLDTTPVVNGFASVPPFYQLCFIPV
Sequence of Cytochrome P450 3A4 (Homo sapiens) (P08684 whole entry, looked up): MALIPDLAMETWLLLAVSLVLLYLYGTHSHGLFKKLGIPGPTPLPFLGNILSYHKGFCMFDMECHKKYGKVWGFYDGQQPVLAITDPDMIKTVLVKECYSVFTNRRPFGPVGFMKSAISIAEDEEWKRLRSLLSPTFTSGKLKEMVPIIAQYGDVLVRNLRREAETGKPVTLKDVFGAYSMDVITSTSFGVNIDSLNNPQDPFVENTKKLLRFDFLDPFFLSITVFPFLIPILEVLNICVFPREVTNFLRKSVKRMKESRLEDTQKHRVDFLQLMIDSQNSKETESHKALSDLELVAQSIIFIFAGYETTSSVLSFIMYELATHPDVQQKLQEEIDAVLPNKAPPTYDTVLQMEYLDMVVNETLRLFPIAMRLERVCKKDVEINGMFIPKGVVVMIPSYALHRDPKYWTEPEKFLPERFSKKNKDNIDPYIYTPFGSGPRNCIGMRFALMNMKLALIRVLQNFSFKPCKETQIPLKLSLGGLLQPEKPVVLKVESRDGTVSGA
Sequence of Cytochrome P450 1A2 (Homo sapiens) (P05177 whole entry, looked up): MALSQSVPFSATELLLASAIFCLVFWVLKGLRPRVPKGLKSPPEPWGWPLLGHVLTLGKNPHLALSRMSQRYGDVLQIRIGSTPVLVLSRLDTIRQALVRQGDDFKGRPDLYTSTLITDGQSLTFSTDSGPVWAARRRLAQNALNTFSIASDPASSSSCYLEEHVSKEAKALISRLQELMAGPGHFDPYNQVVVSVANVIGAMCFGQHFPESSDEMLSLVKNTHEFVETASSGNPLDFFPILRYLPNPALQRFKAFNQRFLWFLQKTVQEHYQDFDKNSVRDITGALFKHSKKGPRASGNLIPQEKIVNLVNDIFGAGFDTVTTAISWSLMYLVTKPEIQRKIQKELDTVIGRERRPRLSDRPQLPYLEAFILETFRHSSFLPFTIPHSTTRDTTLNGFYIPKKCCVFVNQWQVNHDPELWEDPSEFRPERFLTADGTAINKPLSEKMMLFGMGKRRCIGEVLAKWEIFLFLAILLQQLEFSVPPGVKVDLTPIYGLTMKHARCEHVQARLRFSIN
Sequence of Cytochrome P450 2D6 (Homo sapiens) (P10635 whole entry, looked up): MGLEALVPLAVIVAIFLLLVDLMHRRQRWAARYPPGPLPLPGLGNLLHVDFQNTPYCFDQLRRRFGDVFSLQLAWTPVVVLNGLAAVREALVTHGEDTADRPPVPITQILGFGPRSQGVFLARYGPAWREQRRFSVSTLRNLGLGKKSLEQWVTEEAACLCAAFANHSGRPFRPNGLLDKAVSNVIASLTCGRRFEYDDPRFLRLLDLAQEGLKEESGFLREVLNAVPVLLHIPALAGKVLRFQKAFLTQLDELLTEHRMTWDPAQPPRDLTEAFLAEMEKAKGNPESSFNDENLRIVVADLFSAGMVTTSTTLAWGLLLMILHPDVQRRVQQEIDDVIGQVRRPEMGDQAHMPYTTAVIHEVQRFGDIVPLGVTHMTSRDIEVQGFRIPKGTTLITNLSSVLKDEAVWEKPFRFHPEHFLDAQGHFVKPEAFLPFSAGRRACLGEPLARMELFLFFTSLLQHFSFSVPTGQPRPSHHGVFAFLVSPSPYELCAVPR
Sequence of Cytochrome P450 2C9 (Homo sapiens) (P11712 whole entry, looked up): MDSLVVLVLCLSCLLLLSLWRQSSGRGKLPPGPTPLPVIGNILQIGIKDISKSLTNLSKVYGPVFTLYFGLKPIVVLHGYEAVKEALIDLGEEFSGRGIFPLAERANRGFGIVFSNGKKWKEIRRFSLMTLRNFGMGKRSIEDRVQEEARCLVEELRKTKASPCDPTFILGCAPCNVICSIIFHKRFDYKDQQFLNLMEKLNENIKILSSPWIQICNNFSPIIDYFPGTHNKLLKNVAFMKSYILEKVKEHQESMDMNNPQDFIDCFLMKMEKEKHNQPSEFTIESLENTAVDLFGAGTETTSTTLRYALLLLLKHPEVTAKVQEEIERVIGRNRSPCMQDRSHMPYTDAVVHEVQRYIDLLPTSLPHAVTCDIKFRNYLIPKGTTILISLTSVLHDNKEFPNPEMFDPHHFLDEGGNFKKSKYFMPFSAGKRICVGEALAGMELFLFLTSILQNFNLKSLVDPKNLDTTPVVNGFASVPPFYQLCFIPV
Sequence of Nuclear receptor subfamily 1 group I member 2 (Homo sapiens) (O75469 whole entry, looked up): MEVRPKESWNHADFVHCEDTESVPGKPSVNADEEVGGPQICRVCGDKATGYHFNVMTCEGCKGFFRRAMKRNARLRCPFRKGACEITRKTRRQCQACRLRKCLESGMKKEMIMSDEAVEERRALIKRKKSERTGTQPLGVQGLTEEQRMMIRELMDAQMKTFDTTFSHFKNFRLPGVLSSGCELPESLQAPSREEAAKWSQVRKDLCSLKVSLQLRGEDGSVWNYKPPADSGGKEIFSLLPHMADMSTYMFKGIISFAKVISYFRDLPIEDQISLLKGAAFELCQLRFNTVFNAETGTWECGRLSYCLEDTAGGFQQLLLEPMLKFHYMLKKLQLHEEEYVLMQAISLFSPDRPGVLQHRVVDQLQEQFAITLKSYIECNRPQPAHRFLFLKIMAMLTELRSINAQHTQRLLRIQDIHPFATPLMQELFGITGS
Sequence of Voltage-gated inwardly rectifying potassium channel KCNH2 (Homo sapiens) (Q12809 whole entry, looked up): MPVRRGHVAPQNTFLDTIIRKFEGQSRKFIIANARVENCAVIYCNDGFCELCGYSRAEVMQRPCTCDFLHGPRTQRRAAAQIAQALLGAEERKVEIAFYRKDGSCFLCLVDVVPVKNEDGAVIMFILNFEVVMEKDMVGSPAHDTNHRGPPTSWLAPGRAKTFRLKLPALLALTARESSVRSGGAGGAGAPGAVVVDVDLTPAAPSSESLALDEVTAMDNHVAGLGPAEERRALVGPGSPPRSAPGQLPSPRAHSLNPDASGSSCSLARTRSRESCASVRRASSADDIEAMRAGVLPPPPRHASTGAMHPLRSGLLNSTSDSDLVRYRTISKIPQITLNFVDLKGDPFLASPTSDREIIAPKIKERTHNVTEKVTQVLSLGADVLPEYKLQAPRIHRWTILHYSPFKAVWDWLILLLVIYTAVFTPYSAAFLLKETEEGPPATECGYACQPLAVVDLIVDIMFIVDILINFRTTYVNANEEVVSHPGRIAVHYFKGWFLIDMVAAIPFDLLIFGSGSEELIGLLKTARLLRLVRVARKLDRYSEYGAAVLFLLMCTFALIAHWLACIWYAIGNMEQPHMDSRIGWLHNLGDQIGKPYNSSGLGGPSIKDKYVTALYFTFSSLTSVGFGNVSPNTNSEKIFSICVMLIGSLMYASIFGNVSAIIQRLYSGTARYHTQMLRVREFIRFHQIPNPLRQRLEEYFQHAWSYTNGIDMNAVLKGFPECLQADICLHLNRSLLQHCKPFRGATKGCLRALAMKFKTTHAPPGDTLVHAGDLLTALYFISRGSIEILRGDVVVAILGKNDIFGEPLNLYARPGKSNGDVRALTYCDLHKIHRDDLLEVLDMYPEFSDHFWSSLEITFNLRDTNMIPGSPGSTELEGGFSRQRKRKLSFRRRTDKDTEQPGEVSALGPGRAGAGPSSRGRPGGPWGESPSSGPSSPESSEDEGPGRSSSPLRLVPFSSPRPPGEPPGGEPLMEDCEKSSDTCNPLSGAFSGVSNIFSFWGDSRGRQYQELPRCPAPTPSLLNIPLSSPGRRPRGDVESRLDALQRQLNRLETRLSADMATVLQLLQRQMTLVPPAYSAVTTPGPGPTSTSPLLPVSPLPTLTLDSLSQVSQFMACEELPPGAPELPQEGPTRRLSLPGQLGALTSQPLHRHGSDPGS

Turning to `Cc1c(Cl)cccc1Nc1ccccc1C(=O)O`, the Potency result in [1], in [2], in experiment [3], in [4], in experiment [5] and in experiment [6] was “inactive” each time. For the same molecule, the Potency entry in [7] and in experiment [8] was “inactive” each time.
Take `O=C(Nc1ccc2c(c1)Cc1ccccc1-2)C(F)(F)F`: the Potency result in [1], in experiment [2], in experiment [3], in [4], in [10] and in experiment [7] was “inactive” in each case. Moreover, the Potency entry in [8] is “inactive”. For the same molecule, the Potency was 34.4 µM (active) in [9], 17.8 µM (active) in [6], 5.03 µM (active) in experiment [11] and 3.56 µM (active) in [12].
Consider `O=[N+]([O-])c1ccc(Cl)cc1Cl`, for which the Potency entry in experiment [1], in [2], in experiment [3], in experiment [4], in experiment [9] and in experiment [6] was “inactive” in each case. For the same molecule, the Potency entry in experiment [11], in experiment [7] and in experiment [8] was “inactive” each time.
For `c1ccc(CN(Cc2ccccc2)Cc2ccccc2)cc1`, the Potency entry in experiment [1], in [2], in experiment [4], in [5] and in [8] was “inactive” throughout. Also, the Potency was 30.6 µM (active) in experiment [9]; 7.96 µM (active) in experiment [10]; 5.64 µM (active) in experiment [6]; 20 µM (active) in [12]; 24.5 µM (active) in experiment [7].
Take `CCCCCO`: the Potency entry in experiment [1], in experiment [2], in experiment [4], in [5], in [9] and in experiment [10] was “inactive” each time. Besides, the Potency result in experiment [6], in [11], in [7] and in experiment [8] was “inactive” each time.
Take `O=C(O)c1ccccc1[N+](=O)[O-]`: the Potency entry in experiment [1], in experiment [2], in experiment [4], in experiment [5], in experiment [9] and in [10] was “inactive” in each case. The Potency result in [6], in experiment [11], in experiment [12], in experiment [7] and in [8] was “inactive” each time.
Regarding `CC(CN=Cc1ccccc1O)N=Cc1ccccc1O` (stereo not drawn), the Potency entry in experiment [1], in [2], in experiment [4], in experiment [5], in experiment [9] and in [6] was “inactive” in each case. Further, the Potency result in [7] and in experiment [8] was “inactive” throughout. For the same molecule, the figures for the Potency in experiment [10] and in [12] were 35.6 µM (active) and 20 µM (active), respectively.
With `Nc1cccc2c(=O)[nH][nH]c(=O)c12`, the Potency entry in experiment [1], in [2], in [4], in experiment [5], in [9] and in experiment [6] was “inactive” throughout. The Potency result in [11] and in [8] was “inactive” throughout. For the same molecule, the Potency in experiment [10] was 5.05 µM (active).
In the case of `CC(C)(C)c1ccc(CCC=O)cc1`, the Potency entry in experiment [1], in experiment [2], in experiment [4], in experiment [5], in experiment [9] and in experiment [10] was “inactive” each time.
With `CNc1ccccc1`, the Potency entry in [1], in [2], in experiment [4], in [5], in [9] and in experiment [12] was “inactive” throughout. In addition, the Potency entry in [7] and in [8] was “inactive” in each case. Besides, the Potency in [6] was 31.7 µM (active).
In the case of `CC(=O)S[C@H](C(=O)N[C@H]1Cc2ccccc2[C@H]2CCC[C@@H](C(=O)O)N2C1=O)C(C)C`, the Potency result in experiment [1], in [2], in experiment [4], in experiment [5], in [9] and in experiment [10] was “inactive” in each case. Besides, the Potency entry in experiment [6], in experiment [12], in [7] and in [8] was “inactive” in each case.
